Only some compounds are listed: those with a hit (about 15% of all), similar ones and a draw of the others.
RORgamma inh: qHTS for inhibitors of ROR gamma transcriptional activity. Drosophila S2 Gal4-RORgamma UAS-luciferase reporter, 20 h. Potency, µM (series often up to 53.6 µM), hits mostly inhibitors. hit rate 5.4% among 310,000; further: nearly all actives have a fitted effect of over 60% in size
Target sequence (P51450 whole entry, looked up, the tested form may be a part): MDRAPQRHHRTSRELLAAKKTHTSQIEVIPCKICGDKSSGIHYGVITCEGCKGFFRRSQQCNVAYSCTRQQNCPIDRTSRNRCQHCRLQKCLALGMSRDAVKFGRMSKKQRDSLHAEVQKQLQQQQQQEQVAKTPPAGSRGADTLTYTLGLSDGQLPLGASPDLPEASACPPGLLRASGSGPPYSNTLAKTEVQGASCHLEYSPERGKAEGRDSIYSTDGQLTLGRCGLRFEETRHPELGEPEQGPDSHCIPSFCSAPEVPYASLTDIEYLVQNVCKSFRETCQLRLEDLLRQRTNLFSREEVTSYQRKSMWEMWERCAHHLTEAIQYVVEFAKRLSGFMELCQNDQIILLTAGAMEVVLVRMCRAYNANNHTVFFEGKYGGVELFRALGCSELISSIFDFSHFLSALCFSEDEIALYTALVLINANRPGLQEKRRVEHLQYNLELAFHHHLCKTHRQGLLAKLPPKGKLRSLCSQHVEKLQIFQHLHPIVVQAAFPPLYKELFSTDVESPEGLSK
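Compounds are pin-transferred onto Drosophila Schneider cells expressing a copper-inducible Gal4–ROR gamma transactivation domain fusion. After 1 hr, copper sulfate is added to 700 uM final; luciferase is read 20 hr later.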
12-LOX inh: Primary qHTS assay for inhibitors of human arachidonate 12S-lipoxygenase (ALOX12): Round 2 | purified 12hLO, xylenol orange hydroperoxide absorbance | Potency, µM (top dose mostly 108 µM), hits mostly inhibitors | hit rate 1.1% among 580,000
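Purified human 12hLO at 150 nM in 25 mM Hepes, 0.01% Triton X-100, pH 7.0, preincubated 15 min at room temperature with compound. Reaction started with 40 uM arachidonic acid, 30 min at room temperature. Hydroperoxide measured by Fe-xylenol orange, 573/405 nm absorbance ratio.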
ELG1 DNA repair: qHTS screen for small molecules that inhibit ELG1-dependent DNA repair in human embryonic kidney (HEK293T) cells expressing luciferase-tagged ELG1. Potency, µM (top dose mostly 46.1 µM), actives largely listed as inhibitors. hit rate 2.3% among 330,000. HEK293T ELG1-luciferase reporter, luminescence, 16 h; DNA damage induced by 5-fluorouridine. AID 504467, 2011; further: nearly all actives have a fitted effect of over 55% in size
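HEK293T cells expressing luciferase-tagged ELG1 (2,000/well) received 5-Fluorouridine plus compound or DMSO for 16 hr at 37 °C. Luciferase was read by ONE-Glo luminescence after 30 min at room temperature.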
DT40 TDP1 CPT: qHTS for Inhibitors of human tyrosyl-DNA phosphodiesterase 1 (TDP1): qHTS in cells in presence of CPT; hit rate 12% among 420,000; AID 686979, 2013; Potency, µM (top dose mostly 46.2 µM), most hits filed as inhibitors; chicken DT40 Tdp1-/-;hTDP1 cells + 20 nM CPT, ATP luminescence, 48 h; further: nearly all actives have a fitted effect of over 55% in size
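Chicken DT40 Tdp1-/- cells complemented with human TDP1, 400 cells/well, exposed to compounds plus 20 nM camptothecin for at least 48 h at 37 C; viability read as ATP content by CellTiter-Glo luminescence.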
VP16 counter: VP16 counterscreen qHTS for inhibitors of ROR gamma transcriptional activity; Drosophila S2 Gal4-VP16 UAS-luciferase, luminescence, 20 h; Potency, µM (titrated, usually from 53.6 µM), actives largely listed as inhibitors; hit rate 3.5% among 310,000; AID 2546, 2010;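 further: Gal4-VP16 expression switched on by copper sulfate through the metallothionein promoter; nearly all actives have a fitted effect of over 50% in size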
DT40 TDP1 no CPT: qHTS for Inhibitors of human tyrosyl-DNA phosphodiesterase 1 (TDP1): qHTS in cells in absence of CPT; hit rate 15% among 420,000; Potency, µM (highest dose often 46.2 µM), actives largely listed as inhibitors; AID 686978, 2013; DT40 Tdp1-/- hTDP1 cells, no CPT, ATP luminescence, 48 h; further: nearly all actives have a fitted effect of over 55% in size
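Chicken DT40 Tdp1-/- cells stably complemented with human TDP1 were seeded at 400 cells/well with DMSO in place of 20 nM camptothecin. After compound pinning, cells grew at least 48 hr at 37 °C; viability read by CellTiter-Glo luminescence.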
A number is an active result; i = inactive; ? = inconclusive; nt = no result given; [ ] = dose if it differs, or a comment. The call rests on the fitted dose curve; in most records, active means well fitted curve in the direction sought with a large enough effect; inconclusive means small, poorly fitted or top-dose-only effect, or another doubt; inactive means no such curve, though single readings can be large; an effect the other way counts as inactive or inconclusive.

SMILES | RORgamma inh | 12-LOX inh | ELG1 DNA repair | DT40 TDP1 CPT | VP16 counter | DT40 TDP1 no CPT
CCOC(=O)c1scc(-c2ccc(C)cc2)c1S(=O)(=O)Nc1cccc(CC)c1 | nt | i | nt | 12µM | nt | 13µM
Fc1ccc(-c2csc(-c3ccccn3)n2)cc1F | i | i | ? | i | i | i
CCC(CC)NC(=O)CSc1ccc2c(c1)OCCCO2 | nt | i | nt | nt | nt | nt
CC(=O)N(c1nc(C)c(C(=O)Nc2ccc3cc[nH]c3c2)s1)C1CC1 | nt | i | nt | nt | nt | nt
COc1cc(Nc2nc3ccccc3nc2NS(=O)(=O)c2cccc(C)c2)cc(OC)c1 | nt | i | nt | nt | nt | nt
S=C(NCCCN1CCOCC1)N1CCN(c2cccc(Cl)c2)CC1 | i | i | i | ? | i | 18µM
CCN(CC)Cc1cc(Oc2ccc(O)c(CN(CC)CC)c2)ccc1O | nt | nt | nt | 21µM | nt | 23µM
S=c1[nH]nc(-c2ccc(Cl)cc2)n1CCCN1CCOCC1 | 10µM | i | i | i | i | i
CCCCCn1c(=O)[nH]c2cc(C(=O)NCc3ccccn3)ccc2c1=O | i | i | i | i | i | i
CC(C)c1ccc(CN2CCN(C(=O)CSc3nnnn3C3CC3)CC2)cc1 | nt | i | i | ? | nt | 12µM
COc1ccc(C(=O)c2ccc(Br)cc2)c2ccccc12 | i | i | i | ? | i | ?
O=C(NCc1cccc(Br)c1)c1ccc(NC(=O)N2CCCCc3ccccc32)cc1 | nt | i | nt | i | nt | ?
CCc1nn2c(=O)cc(COC(=O)c3ccc(NC(=O)CCc4ccccc4)cc3)nc2s1 | nt | i | nt | 23.1µM | nt | 9.2µM
CCOc1cc(C)c(S(=O)(=O)NC2CCCCC2)cc1C | i | i | i | ? | 11.2µM | ?
CCOc1ccccc1C(=O)N1CCN(c2cc(-c3cccs3)[nH]n2)CC1 | nt | i | nt | nt | nt | nt
C=CC[C@@H](CC(=O)N[C@@H](CO)Cc1ccccc1)C(=O)N[C@H](COC(=O)[C@@H](CC=C)Cc1ccc(F)cc1)C(C)(C)C | nt | i | ? | 16µM | nt | i
CC1CC=CC2C1C(=O)N(Cc1ccccc1)C2c1ccc(-c2ccc(F)cc2)cc1F (stereo not given) | i | nt | nt | nt | i | nt
O=C(NCc1cccnc1)c1ccc2c(c1)N(Cc1ccccc1)CCS2 | i | ? | ? | ? | i | ?
COC(=O)C1CCN(C(=O)c2sc3nc(-c4ccc(F)cc4)cn3c2C)CC1 | i | i | ? | ? | i | ?
COC(=O)c1cccc(C#CC(NP(=O)(c2ccccc2)c2ccccc2)c2ccccc2)c1 (stereo not given) | i | ? | ? | 25.9µM | i | ?
CC12CC(NC(=O)N1c1cccc(C(=O)NCc3ccc4c(c3)OCO4)c1)c1cc(Cl)ccc1O2 (stereo not given) | ? | ? | ? | 18µM | i | 18µM
Cc1cccc(N2CCN(C(=O)c3ccc(NC(=O)c4nsc5ccccc45)cc3)CC2C)c1 (stereo not given) | nt | i | nt | 9.2µM | nt | 6.51µM
CCNC(=O)C1(NC(=O)Cc2coc(-c3ccccc3)n2)CCCCC1 | nt | i | nt | nt | nt | nt
CC(C)Nc1ccc(-c2nc(-c3ccco3)no2)cc1[N+](=O)[O-] | nt | i | nt | ? | nt | 16.4µM
CC(=O)N1CCC2(CC1)SCC(=O)N2c1ccc(F)cc1 | nt | i | nt | nt | nt | nt
SMILES | RORgamma inh | 12-LOX inh | ELG1 DNA repair | DT40 TDP1 CPT | VP16 counter | DT40 TDP1 no CPT
Cc1cc(N2C(=O)C(O)=C(C(=O)c3ccc(C)o3)C2c2ccc([N+](=O)[O-])cc2)no1 (stereo not given) | i | 40µM | i | ? | i | ?
CCOc1ccc(NC(=O)COC(=O)c2ccccc2OCC(=O)N(C)C)cc1 | nt | nt | nt | i | nt | i
COc1ccc(-c2cc(NCc3ccc(C)cc3)n3cnnc3n2)cc1 | nt | i | nt | 15µM | nt | 13µM
O=C(NCC1CCCO1)c1ccc(CSc2nc3cccnc3n2Cc2ccc(F)cc2)cc1 (stereo not given) | nt | i | nt | nt | nt | nt
COc1ccc2cc(C)c3nnc(SCC(=O)Nc4cc(OC)c(OC)cc4C(=O)O)n3c2c1 | i | i | i | i | i | i
CC1CCN(c2c([N+](=O)[O-])c(=O)oc3ccccc23)CC1 | i | i | i | 16µM | i | 23µM
CCCC[C@@H]1CC2=C(C(=O)OC(C)(C)O2)[C@H](c2ccc(C(C)C)cc2)O1 | nt | ? | nt | i | nt | ?
COC(=O)c1cc(NS(=O)(=O)c2ccc(NC(C)=O)cc2)cc(C(=O)OC)c1 | i | i | i | i | i | i
COc1cc(Nc2nc3ccccc3n3nnnc23)cc(OC)c1OC | i | i | ? | 8.2µM | i | 9.2µM
Oc1ccc(/C=N/N2CCCCC2)cc1O | i | i | ? | ? | i | ?
CC(=O)c1cn(CCOc2ccccc2C)c2ccccc12 | ? | i | ? | 8.2µM | 4.47µM | 5.8µM
COc1ccc(C(=O)N2CCN(C(=O)N3CC4CC(C3)[C@H]3CCCC(=O)N3C4)CC2)cn1 (stereo not given in full) | nt | i | nt | nt | nt | nt
C/C(=N\Nc1nc(C(=O)O)cs1)c1ccccc1 | 0.631µM | i | ? | i | 5.01µM | i
CN(Cc1ccccc1)C(=O)COc1ccc(N(C)S(=O)(=O)c2ccc(F)cc2)cc1 | ? | i | ? | 16µM | i | 15µM
Cc1ccc(C=Nc2ccc(Nc3ccccc3)cc2)s1 | nt | 40µM | nt | nt | nt | nt
Cc1ccc(CN2C(=O)NC3(CCCN(C(=O)c4cc5ccccc5[nH]4)C3)C2=O)cc1 (stereo not given) | nt | 13µM | nt | nt | nt | nt
CC(=O)ON1C(C)(C)CC(OC(=O)c2ccccc2)CC1(C)C | i | i | i | 21µM | i | i
COc1ccc(S(=O)(=O)NCCS(=O)(=O)N2CCN(c3ccccc3)CC2)cc1 | nt | i | i | ? | nt | ?
O=C1CCN(C(=O)CCCc2ccccc2)CCCCCCN1 | nt | i | nt | nt | nt | nt
Cc1ccc(F)cc1S(=O)(=O)NCc1nc(N2CCCC2)c2cccc(C)c2n1 | nt | i | nt | ? | nt | 23µM
CCc1nc(CN2CCCC(C(=O)c3ccc4c5c(cccc35)CC4)C2)c(C)[nH]1 (stereo not given) | i | i | ? | ? | i | 16µM
CCc1ccc([C@@H]2CC=C(C(=O)O)CN2S(=O)(=O)c2ccc(C)cc2)cc1 | nt | i | i | i | nt | i
CN1CCN(C(=O)c2ccc3nc(-c4ccc(F)cc4)c(-c4ccc(F)cc4)nc3c2)CC1 | nt | i | nt | nt | nt | nt
Cc1ccsc1C=C1C(=O)c2ccccc2C1=O | i | ? | i | i | i | i
O=C(NCc1ccc(C(=O)O)cc1)OCc1ccccc1 | i | i | i | i | ? | i
Cc1nn(CCC#N)c(C)c1[C@@H]1C=C[C@@H](NCc2ccc(C(C)C)cc2)C1 | nt | i | nt | nt | nt | nt
